# Bioassay records (PubChem BioAssay)
# PLK1 PBD inh – PLK1 (human) polo-box domain binding inhibition; P53350; Plk1 PBD binding of FITC phosphopeptide, fluorescence polarization; Potency, µM, actives largely listed as inhibitors; 360,000 compounds, 2.8% hits; AID 720504; also: series mostly up to about 57 µM; nearly all actives have a fitted effect of over 65% in size
# DT40 TDP1 CPT – DT40-hTDP1 cell growth loss with CPT. chicken DT40 Tdp1-/-;hTDP1 cells + 20 nM CPT, ATP luminescence, 48 h. Potency, µM (top dose mostly 46.2 µM), most hits filed as inhibitors. 420,000 compounds, 12% hits; also: nearly all actives have a fitted effect of over 55% in size
#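 Chicken DT40 Tdp1-/- cells complemented with human TDP1, 400 cells/well, exposed to compounds plus 20 nM camptothecin for at least 48 h at 37 C; viability read as ATP content by CellTiter-Glo luminescence.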
# GCN5L2 inh – inhibitors of human GCN5L2 histone acetyltransferase | Potency, µM (highest dose often 58.9 µM), usual class: inhibitors | AID 504327 | GCN5L2 HAT assay, ThioGlo1 CoA-SH fluorescence | 390,000 compounds, 0.21% hits | Q92830
# Target sequence (Q92830 whole entry, looked up): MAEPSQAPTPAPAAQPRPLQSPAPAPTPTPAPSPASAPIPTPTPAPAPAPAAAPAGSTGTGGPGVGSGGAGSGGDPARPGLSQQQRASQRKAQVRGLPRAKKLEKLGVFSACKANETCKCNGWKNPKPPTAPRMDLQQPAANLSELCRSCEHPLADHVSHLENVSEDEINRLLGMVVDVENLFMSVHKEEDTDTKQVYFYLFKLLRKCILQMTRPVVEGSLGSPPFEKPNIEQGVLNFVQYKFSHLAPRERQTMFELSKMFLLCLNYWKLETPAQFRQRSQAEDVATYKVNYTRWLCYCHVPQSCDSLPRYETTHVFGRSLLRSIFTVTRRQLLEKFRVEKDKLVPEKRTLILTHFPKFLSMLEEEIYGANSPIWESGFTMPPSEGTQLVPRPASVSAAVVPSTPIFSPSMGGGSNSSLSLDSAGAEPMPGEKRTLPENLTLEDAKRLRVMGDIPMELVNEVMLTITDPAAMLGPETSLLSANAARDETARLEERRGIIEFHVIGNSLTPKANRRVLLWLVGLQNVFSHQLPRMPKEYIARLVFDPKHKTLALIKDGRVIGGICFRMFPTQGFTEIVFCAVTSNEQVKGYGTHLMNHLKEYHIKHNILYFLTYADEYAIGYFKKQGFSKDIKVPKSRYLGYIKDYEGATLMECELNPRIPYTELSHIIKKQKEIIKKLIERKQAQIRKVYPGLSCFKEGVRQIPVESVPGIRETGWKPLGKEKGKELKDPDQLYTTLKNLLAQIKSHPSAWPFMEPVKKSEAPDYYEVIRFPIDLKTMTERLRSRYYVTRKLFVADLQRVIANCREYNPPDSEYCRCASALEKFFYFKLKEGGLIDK
#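 ThioGlo1-coupled HAT assay: 20nM GCN5L2, 70uM acetyl-CoA, 75uM H3(1-25) peptide, pH 7.5. Fluorescence read at 340/540nm at start and after 20 min at room temperature.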
# TDP1 inh – blocks human tyrosyl-DNA phosphodiesterase 1; Q9NUW8; recombinant TDP1, AlphaScreen DNA substrate cleavage; Potency, µM (titrated, usually from 130 µM), actives largely listed as inhibitors; 350,000 compounds, 0.28% hits; AID 485290; also: nearly all actives have a fitted effect of over 40% in size
#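 Tdp1 1 nM final; 15 min RT w/ cpd; substrate 15 nM, 5 min; beads 10 ug/ml, 10 min; AlphaScreen read. Neg ctrl: no enzyme.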
# VDR inhibitor – vitamin D3 receptor (human) inhibition; P11473; VDR-SRC2-3 peptide fluorescence polarization, 2 h; Potency, µM, usual class: inhibitors; 400,000 compounds, 0.93% hits; AID 504847
#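 Fluorescence polarization assay of small-molecule disruption of VDR binding to coregulator peptide SRC2-3. Compounds and controls pin-transferred, then read after 2 h incubation at ambient room temperature.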
# TDP1 cell noCPT – qHTS for Inhibitors of human tyrosyl-DNA phosphodiesterase 1 (TDP1): qHTS in cells in absence of CPT. Potency, µM (titrated, usually from 46.2 µM), usual class: inhibitors. 420,000 compounds, 15% hits. DT40 Tdp1-/- hTDP1 cells, no CPT, ATP luminescence, 48 h; also: nearly all actives have a fitted effect of over 55% in size
#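 Growth kinetics read by CellTiter-Glo luminescence after ≥48 hr at 37 °C. Cells: DT40 Tdp1-/- stably carrying human TDP1, 400 per well, compound exposure in the absence of CPT (DMSO vehicle).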
# Hits are given with their value; - = inactive; ? = inconclusive; . = not tested or not shown; [ ] = dose if it differs, or a comment. Sampled rows, rich in hits. Any-hit rate of the full collection: about 18%. Calls follow the shape of the dose curve; as a rule, active = well fitted curve in the direction sought with a large enough effect; inconclusive = small, poorly fitted or top-dose-only effect, or another doubt; inactive = no such curve, though single readings can be large; an effect the other way counts as inactive or inconclusive.
SMILES,PLK1 PBD inh,DT40 TDP1 CPT,GCN5L2 inh,TDP1 inh,VDR inhibitor,TDP1 cell noCPT
CCOC(=O)c1c(S(=O)(=O)N2CCCC(C(=O)Nc3ccccn3)C2)c(C)n(C)c1C (centres undefined),.,-,-,-,-,-
COc1ccccc1Cn1c(=S)[nH]c2cc(C(=O)N3CCCC(C)C3)ccc2c1=O (centres undefined),-,?,.,.,.,?
CCCCn1c(N)c(N(CCOC)C(=O)CC(NC(=O)c2ccccc2Cl)c2ccccc2)c(=O)[nH]c1=O (centres undefined),-,-,.,.,-,-
Cc1ccc(NC(=O)CSc2ncc3c(n2)-c2ccccc2N(C)S3(=O)=O)c(Cl)c1,.,0.73µM,-,-,-,0.65µM
CCn1c(Sc2ccc([N+](=O)[O-])cn2)nnc1-c1ccco1,-,1.64µM,-,-,-,2.06µM
CCc1ccccc1NS(=O)(=O)c1ccc(OC)c2ncccc12,-,18µM,-,-,-,10µM
Cc1ccc2ccccc2n1,.,-,.,.,.,-
Cc1ccc(N2CC(C)Cn3c2nc2c3c(=O)n(CC(=O)O)c(=O)n2C)cc1 (centres undefined),.,-,-,-,-,-
COc1ccc2sc(N(Cc3cccnc3)C(=O)CCc3ccccc3)nc2c1,.,?,-,-,-,?
COc1ccc(Nc2nc(C(C)(C)C)nc3c2nnn3Cc2ccccc2Cl)cc1OC,-,18µM,.,.,-,15µM
CC(=O)Nc1cccc(NC(=O)CSc2cn(CC(=O)N3CCCCCC3)c3ccccc23)c1,.,18µM,-,-,-,?
c1ccc(N2CCOCC2)c(Nc2nc3ccccc3n3cnnc23)c1,-,21µM,-,-,-,16µM
O=C(c1ccc(Cn2cc([N+](=O)[O-])cn2)o1)N1N=C(C(F)F)CC1(O)C(F)F (centres undefined),-,-,-,-,-,-
CCc1cc(C(=O)N=Nc2c(O)[nH]c3c(Br)cc(Br)cc23)c2ccccc2n1,-,21µM,-,-,-,?
CCCOc1ccc(C(=O)Nc2ccc(Cl)c(-c3nc4ncccc4o3)c2)cc1,.,23µM,-,-[2.28 µM],-,10µM
CCN(CC)C(=O)Cn1c(=O)n(CCCCCC(=O)NCc2ccccc2Cl)c(=O)c2sccc21,.,-,-,-,-,-
c1ccc(CSC2=NCCCN2)cc1,-,-,-,-,-,-
CC1Cc2cc(/C=C3/SC(N4CCC(C(N)=O)CC4)=NC3=O)ccc2O1 (centres undefined),-,14.6µM,-,.,-,18.4µM
COc1ccc(NC(=O)/C(C#N)=C/c2ccc(Sc3nncn3C)c([N+](=O)[O-])c2)cc1,?,16µM,-,-,?,26µM
Oc1ccc(N=Cc2ccc(OCc3ccccc3)cc2)cc1,?,20.6µM,-,-,?,20.6µM
COc1ccc2c(c1)C(C)=CC(C)(C)N2S(=O)(=O)c1ccc(NC(C)=O)cc1,-,5.8µM,-,.,-,2.3µM
O=C(Nc1ccc(S(=O)(=O)N2CCOCC2)cc1)c1ccc(Cl)cc1,-,21µM,-,.,-,21µM
Cc1ccc(OCC(=O)NC(=S)Nc2ccccn2)c(Br)c1,-,-,-,-,-,-
Cc1nnc(N2CCCCC2)c2ccccc12,-,-,-,-,-,?
CC/C(=N/N=C(/CC)c1ccc(O)cc1)c1ccc(O)cc1,-,15µM,.,.,-,8.2µM
SMILES,PLK1 PBD inh,DT40 TDP1 CPT,GCN5L2 inh,TDP1 inh,VDR inhibitor,TDP1 cell noCPT
CCCCN1C(=O)c2ccc(C(=O)NC3(C)CCS(=O)(=O)C3)cc2C1=O (centres undefined),-,-,-,-,-,?
O=C(CCCCn1c(=O)c2ccccc2n(Cc2ccccc2F)c1=O)NC1CCN(Cc2ccccc2)CC1,-,?,-,-,-,16µM
Cc1cc(C)cc(N(C(=O)c2sc(C)nc2C)C(C(=O)NC(C)(C)C)c2ccncc2)c1 (centres undefined),-,-,-,-,-,-
Cc1cccc(OCCCn2c(CCNC(=O)C(C)(C)C)nc3ccccc32)c1,.,?,-,-,-,?
CCOC(=O)c1sc(Nc2nc3c(OC)cccc3s2)cc1C,-,?,-,-,-,16µM
CCOC(=O)C1C(=O)C=C(c2ccccc2)CC1c1ccccc1 (centres undefined),-,?,.,.,-,?
COc1cc(-c2csc(N3CCOCC3)n2)cc(OC)c1OC,-,-,-,-,-,?
COc1cccc2[nH]c(C(=O)NN)c(N)c12,-,?,-,-,-,16µM
CCOC(=O)c1sc(NC(=O)CSc2n[nH]c(CC(C)C)n2)nc1C,-,?,-,-,-,?
COc1ccccc1CN(C)CC(=O)Nc1cccc(S(=O)(=O)N2CCCCC2)c1,-,16µM,-,-,-,23µM
